The nature of assay [1]: TOX21_p53_BLA_p2_viability: Viability Assessment in the Tox21 HCT-116 p53 Agonism Beta-lactamase Assay, Phase 2 (AID 2283591).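 Further: compound exposure lasted 16 h at 37 °C; actives lower the ATP signal meaning cytotoxicity.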 Put shortly:
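Cytotoxicity readout: CellTiter-Glo ATP luminescence, 30 min at room temperature, after the beta-lactamase read. Cells were HCT116 exposed 16 h at 37C to compounds pin-transferred at 217-fold dilution from DMSO stocks.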

A short description of assay [2]: TOX21_p53_BLA_p3_viability: Viability Assessment in the Tox21 HCT-116 p53 Agonism Beta-lactamase Assay, Phase 3 (AID 2283593).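 Further: cells exposed to compound for 16 h before reading.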 Put shortly: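 Cellular ATP was quantified by CellTiter-Glo luminescence, read after 30 min at room temperature. Beforehand, HCT116 cells (4000/well) received compound 5 h post-seeding, 217-fold diluted from DMSO, then incubated 16 h at 37C.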

Assay [3] has as its target Cellular tumor antigen p53 (Homo sapiens) (UniProt P04637). Put plainly: TOX21_p53_BLA_p3_ratio: Tox21 HCT-116 p53 Agonism Beta-lactamase Assay, Ratio, Phase 3 (AID 2283596). Put shortly:
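Cells were seeded at 4000/well, rested 5 h at 37C, then dosed with DMSO compound solutions (217-fold dilution) for 16 h. CCF4-AM substrate was loaded for 2 h at room temperature, and the 460/530 nm emission ratio was fitted for gain of signal versus DMSO.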

Assay [4] is described as follows: TOX21_p53_BLA_p4_viability: Viability Assessment in the Tox21 HCT-116 p53 Agonism Beta-lactamase Assay, Phase 4 (AID 2283597).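 Further: hits lower the luminescence signal meaning cytotoxicity.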 Put shortly:
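Readout: ATP luminescence (CellTiter-Glo), measured 30 min after reagent addition at RT. The reagent followed a 2 h CCF4-AM incubation, and the cells had been exposed to compound for 16 h at 37C.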

The target in assay [5] is Cellular tumor antigen p53 (Homo sapiens) (UniProt P04637). Put plainly: TOX21_p53_BLA_p5_ratio: Tox21 HCT-116 p53 Agonism Beta-lactamase Assay, Ratio, Phase 5 (AID 2283599). Put shortly: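 Beta-lactamase reporter ratio (blue 460 nm over green 530 nm, 405 nm excitation) after 2 h CCF4-AM loading, in HCT-116 cells exposed 16 h at 37 C to compounds pinned at 217-fold dilution. Increases relative to DMSO baseline scored.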
Chain of Cellular tumor antigen p53 (Homo sapiens) (P04637 whole entry, looked up): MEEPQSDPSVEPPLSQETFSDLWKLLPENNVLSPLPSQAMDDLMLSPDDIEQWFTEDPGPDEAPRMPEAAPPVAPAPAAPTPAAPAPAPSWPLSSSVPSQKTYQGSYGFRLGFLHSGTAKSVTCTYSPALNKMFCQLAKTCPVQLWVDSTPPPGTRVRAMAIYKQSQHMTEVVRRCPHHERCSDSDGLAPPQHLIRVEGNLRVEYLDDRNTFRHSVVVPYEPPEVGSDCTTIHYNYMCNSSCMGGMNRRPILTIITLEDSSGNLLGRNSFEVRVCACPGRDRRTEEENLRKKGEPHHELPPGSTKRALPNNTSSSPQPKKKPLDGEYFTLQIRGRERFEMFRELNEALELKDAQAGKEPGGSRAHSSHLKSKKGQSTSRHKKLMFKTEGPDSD

The nature of assay [6]: TOX21_p53_BLA_p5_viability: Viability Assessment in the Tox21 HCT-116 p53 Agonism Beta-lactamase Assay, Phase 5 (AID 2283600). Put shortly: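 Workflow: seed 4000 cells per well, wait 5 h, add compounds (DMSO, 217-fold dilution), incubate 16 h, load CCF4-AM 2 h, add CellTiter-Glo, read luminescence after 30 min.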
Assay [7] deals with Cellular tumor antigen p53 (Homo sapiens) (UniProt P04637). In words: TOX21_p53_BLA_p4_ratio: Tox21 HCT-116 p53 Agonism Beta-lactamase Assay, Ratio, Phase 4 (AID 2283601). Put shortly:
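Signal is the blue/green (460nm/530nm) ratio of cleaved versus uncleaved CCF4-AM substrate, read after 2 h substrate loading. Cells were HCT116 carrying the p53-responsive beta-lactamase reporter, dosed 16 h at 37C, 5% CO2; CellTiter-Glo measured in parallel.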

Assay [8] has as its target PGR (gene 5241) (UniProt P06401). Put plainly: TOX21_PR_BLA_Followup_Agonist_ratio: Tox21 HEK293 Progesterone Receptor (PR) Agonism Beta-lactamase Follow-Up Assay, Ratio (AID 2283933). Put shortly: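 Ratio-based beta-lactamase reporter signal after 16 hr compound treatment of PR-UAS-bla HEK293T cells at 37C. Substrate loading lasted 2 hr at room temperature.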
Assay [9] has the same target. In words: TOX21_PR_BLA_Followup_Antagonist_ratio: Tox21 HEK293 Progesterone Receptor (PR) Antagonism Beta-lactamase Follow-Up Assay, Ratio (AID 2283934).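 Further: PR-UAS-bla HEK293T cells stimulated with 1 nM R5020 agonist for 16 hr.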 Put shortly:
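Measured in PR-UAS-bla HEK293T cells co-treated with compound and 1 nM promegestone for 16 hr; beta-lactamase ratio read after 2 h FRET substrate loading, with parallel CellTiter-Glo cytotoxicity.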

Assay [10] is described as follows: TOX21_PR_BLA_Followup_Agonist_viability: Viability Assessment in the Tox21 HEK293 Progesterone Receptor (PR) Agonism Beta-lactamase Follow-Up Assay (AID 2283935).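 Further: signal loss means lower viability so actives are cytotoxic.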 Put shortly:
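Viability is read as CellTiter-Glo luminescence, where loss of signal indicates cytotoxicity. The cells are PR-UAS-bla HEK293T given compounds for 16 hr at 37C and 5% CO2, in the same wells used for the bla readout.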

A short description of assay [11]: TOX21_PR_BLA_Followup_Antagonist_viability: Viability Assessment in the Tox21 HEK293 Progesterone Receptor (PR) Antagonism Beta-lactamase Follow-Up Assay (AID 2283936).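 Further: cells exposed to compound with R5020 agonist for 16 h; hits lower the luminescence signal meaning cytotoxicity.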 Put shortly: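 PR-UAS-bla HEK293T cells in medium with 2% charcoal-stripped FBS were treated with compounds plus R5020 for 16 hr at 37C. After the beta-lactamase read, CellTiter-Glo was added to the same wells and luminescence read after 30 min at room temperature.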

A short description of assay [12]: TOX21_PR_LUC_Followup_Agonist_viability: Viability Assessment in the Tox21 HEK293 Progesterone Receptor (PR) Agonism Luciferase Follow-Up Assay (AID 2283941).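 Further: loss of signal means cytotoxicity so actives lower viability.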 Put shortly: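 Seeding: HEK293-PR-A-luc, 3,000 cells/well, 5 h at 37C. Treatment: compound in DMSO, 16 h, 37C. Read: CellTiter-Glo ATP luminescence, signal loss taken as lower viability.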
The target of assay [13] is PGR (gene 5241) (UniProt P06401). Put plainly: TOX21_PR_LUC_Followup_Agonist: Tox21 HEK293 Progesterone Receptor (PR) Agonism Luciferase Follow-Up Assay (AID 2283937; active means hit-call score of the fitted dose curve at least 0.9, where 1 is the maximum; inactive means score below 0.9). Put shortly: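 In HEK293 cells stably expressing PR-A with a luciferase reporter, compounds were incubated 16 h at 37C, and induced luminescence was quantified with ONE-Glo, multiplexed with cell viability.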
Chain of PGR (gene 5241) (P06401 whole entry, looked up): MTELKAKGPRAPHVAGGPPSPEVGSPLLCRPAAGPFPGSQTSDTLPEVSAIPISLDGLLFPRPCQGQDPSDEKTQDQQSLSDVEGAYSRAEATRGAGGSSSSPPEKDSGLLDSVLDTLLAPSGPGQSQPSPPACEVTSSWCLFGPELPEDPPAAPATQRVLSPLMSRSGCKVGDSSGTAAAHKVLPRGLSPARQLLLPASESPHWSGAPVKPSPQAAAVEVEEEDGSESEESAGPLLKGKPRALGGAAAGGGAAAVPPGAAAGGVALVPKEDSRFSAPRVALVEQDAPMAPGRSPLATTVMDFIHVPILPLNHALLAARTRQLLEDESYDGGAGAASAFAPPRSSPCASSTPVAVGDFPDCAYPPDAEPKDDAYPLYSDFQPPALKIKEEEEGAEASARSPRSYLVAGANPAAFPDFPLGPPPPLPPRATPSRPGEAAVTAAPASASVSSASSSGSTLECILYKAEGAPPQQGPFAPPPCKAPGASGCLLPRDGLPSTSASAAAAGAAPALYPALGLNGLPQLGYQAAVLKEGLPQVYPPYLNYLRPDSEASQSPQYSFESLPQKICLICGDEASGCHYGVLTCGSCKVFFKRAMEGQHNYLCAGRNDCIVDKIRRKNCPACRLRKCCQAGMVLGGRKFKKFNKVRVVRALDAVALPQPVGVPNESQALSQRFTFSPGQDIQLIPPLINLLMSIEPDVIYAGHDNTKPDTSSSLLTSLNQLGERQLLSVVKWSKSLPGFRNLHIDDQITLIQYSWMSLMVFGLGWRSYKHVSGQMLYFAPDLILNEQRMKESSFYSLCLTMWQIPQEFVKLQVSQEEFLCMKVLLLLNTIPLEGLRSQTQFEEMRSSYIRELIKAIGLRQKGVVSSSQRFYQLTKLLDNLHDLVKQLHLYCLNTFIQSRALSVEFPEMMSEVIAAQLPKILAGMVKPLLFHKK

The structures appear in SMILES notation. Records with an inconclusive call do not appear. The source made the active and inactive calls. How the source made its calls, unless noted: active means hit-call score of the fitted dose curve at least 0.9, where 1 is the maximum; inconclusive means response in the unintended direction; inactive means score below 0.9.

In the case of `CCCCCCCCC1CO1` (stereo not given), the molecule was classed as inactive in [1], in [2], in assay [3], in assay [4], in [5] and in [6]. For the same molecule, the outcome in [7] was inactive.

In the case of `CNCc1ccccc1`, the outcome in [1], in assay [2], in assay [3], in assay [4], in assay [5] and in [6] was inactive. Besides, the outcome in [7] was inactive.

As usually defined, the AC50 is the concentration at which the activity in the assay is half-maximal. Regarding `Cc1c(C)c2c(c(C)c1OC(=O)CCC(=O)OCCO)CCC(C)(CCCC(C)CCCC(C)CCCC(C)C)O2` (stereo not given), in [1], the molecule was classed as inactive. The half-maximal activity concentration (AC50) was 19.2 µM (active) in [2]; 37.3 µM (active) in [3]; 34.6 µM (active) in [4]; 16.2 µM (active) in assay [5]; 13.3 µM (active) in assay [6]; 37.8 µM (active) in assay [7].

Consider `CC(=O)c1ccc2c(c1)N(CCCN1CCC(CCO)CC1)c1ccccc1S2`, for which the outcome in assay [1], in assay [2], in [3], in [4], in [5] and in assay [6] was inactive. The outcome in assay [7] was inactive.

Turning to `C[C@H](CCC(=O)O)[C@H]1CC[C@H]2[C@@H]3[C@H](O)C[C@@H]4C[C@H](O)CC[C@]4(C)[C@H]3C[C@H](O)[C@]12C`, the molecule was called inactive in assay [1], in assay [2], in assay [3], in assay [4], in assay [5] and in assay [6]. Moreover, in [7], the outcome was inactive.

Turning to `CCC(=C(CC)c1ccc(O)cc1)c1ccc(O)cc1`, the AC50 in assay [1] was 38.3 µM (active); in assay [3] it was 7.64 µM (active); in assay [5] it was 17.7 µM (active); in [7] it was 7.47 µM (active); with PGR (gene 5241) [9], 23.7 µM (active). Moreover, the result (in assay [2]; in assay [4]; in assay [6]; with PGR (gene 5241) [8]; in assay [10]; in assay [11]) was inactive. In addition, the molecule was classed as inactive in assay [12].

Regarding `NC(=O)n1c(O)c(C(=O)c2cccs2)c2cc(Cl)ccc21`, the molecule was classed as inactive (in assay [1]; in assay [2]; in assay [4]; in assay [6]; in [7]; with PGR (gene 5241) [8]). In addition, the outcome (in the assay with PGR (gene 5241) [9]; in assay [10]; in assay [11]; with PGR (gene 5241) [13]; in [12]) was inactive. Moreover, the AC50 is 20.4 µM (active) in [3] and 34.4 µM (active) in [5].

Turning to `OC[C@@H](O)[C@@H](O)CO`, the outcome in assay [1], in [2], in assay [3], in assay [4], in assay [5] and in assay [6] was inactive. Also, the outcome in assay [7] was inactive.

On to `CC(C)[N+](C)(C)CC(O)COc1cccc2ccccc12` (stereo not given), for which the molecule was called inactive in assay [1], in assay [2], in [3], in assay [4], in assay [5] and in [6]. Moreover, the result in assay [7] was inactive.

As to `CNc1cc(OC)c(C(=O)N[C@H]2CCN(Cc3ccccc3)[C@H]2C)cc1Cl`, the call in assay [1], in assay [2], in assay [3], in assay [4], in assay [5] and in assay [6] was inactive.
